Screening data as filed in PubChem BioAssay.
This is a sample that favours compounds with a hit; in the whole collection about 0.89% have one here.
CBFb RUNX1 block – inhibitors of human CBF-beta and RUNX1 interaction; AlphaScreen CBFb-His/RUNX1-biotin binding, biochemical; Potency, µM (top dose mostly 59.8 µM), inactives show at the top dose activity, negative = inhibition, usual class: inhibitors; 230,000 tested, under 10 active; AID 1477; further: % of control where 0% means no effect
Target sequence (Q01196 whole entry, looked up): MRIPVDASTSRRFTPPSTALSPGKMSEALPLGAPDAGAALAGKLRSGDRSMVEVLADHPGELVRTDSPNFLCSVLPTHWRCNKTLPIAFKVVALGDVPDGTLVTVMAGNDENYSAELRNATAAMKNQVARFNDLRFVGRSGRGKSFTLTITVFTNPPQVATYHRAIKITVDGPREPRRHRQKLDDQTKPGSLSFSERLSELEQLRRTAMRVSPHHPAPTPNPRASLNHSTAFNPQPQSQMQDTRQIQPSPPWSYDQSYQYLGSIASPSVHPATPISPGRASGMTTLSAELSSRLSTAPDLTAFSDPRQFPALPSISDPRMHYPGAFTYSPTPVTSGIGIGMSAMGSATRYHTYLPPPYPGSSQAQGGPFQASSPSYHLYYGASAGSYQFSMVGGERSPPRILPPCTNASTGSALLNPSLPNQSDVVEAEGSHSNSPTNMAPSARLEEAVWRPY
Target sequence (Q13951 whole entry, looked up): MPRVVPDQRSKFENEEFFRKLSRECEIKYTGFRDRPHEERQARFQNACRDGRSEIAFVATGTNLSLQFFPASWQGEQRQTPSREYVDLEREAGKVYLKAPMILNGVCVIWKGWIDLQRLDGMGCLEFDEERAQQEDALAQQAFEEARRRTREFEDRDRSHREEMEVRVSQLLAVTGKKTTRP
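Bead-based AlphaScreen assay; binding partners His-tagged CBF-beta and biotinylated RUNX1 at 30 nM each. Compound exposure 15 min after a 20-min protein preincubation; bead step 90 min; all steps at room temperature.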
MBNL1-CUG inh – blocks human MBNL1 binding to CUG repeat RNA; Q9NR56; TR-FRET MBNL1-His/biotin-(CUG)12 binding, 665/545 ratio; Potency, µM (highest dose often 57.5 µM), for inactives: at the top dose activity change, negative = inhibition, actives largely listed as inhibitors; hit rate 0.036% among 280,000; AID 2675; active means well fitted inhibition curve with a large enough effect in the signal ratio, with a control signal flat, not every such curve was filed as active; inconclusive means small, poorly fitted or top-dose-only effect, or effect the other way, or a change in a side signal; inactive means no such curve, though single readings can be large or run the other way; the % refers to the signal ratio; further: potency means the concentration at half of the fitted maximal effect; on the % scale 0 is the no-effect control and ±100 the full control effect
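Inhibition of protein-RNA binding appears as loss of TR-FRET between terbium anti-His antibody on MBNL1-His and streptavidin-XL665 on biotin-(CUG)12. Activity is normalized to buffer-only and uninhibited-complex controls.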
Six1-Eya2 inh – Six1/Eya2 interaction inhibition | activity change, % (no concentration beside the values) | hit rate 0.56% among 360,000 | AID 651725 | AlphaScreen GST-Six1/His-Eya2 binding, biochemical; active compounds read low | Q15475+O00167; in the data active means activity change below about -65%; inconclusive means mostly about -30% to -63%; further: on the % scale 0 is the no-effect control and ±100 the full control effect
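Compounds are tested against tagged Six1 and Eya2 proteins bridged by glutathione donor and nickel acceptor beads; after a one-hour incubation at 37 °C without light, AlphaScreen emission is recorded.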
CtBP-E1A blk – CtBP/E1A binding inhibition; hit rate 0.49% among 340,000; AlphaScreen GST-E1A/His-CtBP binding, 1536-well; active compounds read low; activity change, % (test concentration not listed); AID 651724; in the data active means activity change below about -65%; inconclusive means mostly about -30% to -63%; further: on the % scale 0 is the no-effect control and ±100 the full control effect
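GST-E1A and His-tagged CtBP (125 nM each as 5X stock) were preincubated with pin-transferred compound for 2 h at 37 °C in the dark, then glutathione donor and nickel acceptor beads were added for 1 h before AlphaScreen reading.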
Eya2 inh – Eya2 (human) phosphatase inhibition; hit rate 0.006% among 330,000; Potency, µM (doses to about 76.9 µM), for inactives: at the top dose activity, negative = inhibition, hits mostly inhibitors; recombinant Eya2, OMFP fluorescence dephosphorylation (OMFP is methylfluorescein phosphate); O00167; AID 488837; further: potency means the concentration at half of the fitted maximal effect; on the % scale 0 is the no-effect control and ±100 the full control effect
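Eya2 protein (added as 0.2 uM solution) was preincubated with compound for 10 min at ambient temperature in 50 mM HEPES pH 7.5, 50 mM NaCl, 5 uM MgCl2, 0.05% BSA, 1 mM DTT. OMFP (added at 50 uM) then reacted 10 min; fluorescence read at 485/525 nm.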
L3MBTL1 inh – inhibitors of human L3MBTL1; Potency, µM (titrated, usually from 57.1 µM), for the others: at the highest dose activity, negative = inhibition, hits mostly inhibitors; hit rate 0.66% among 230,000; Q9Y468; AID 485360; AlphaScreen L3MBTL1–H3K9me1 peptide binding; further: potency means the concentration at half of the fitted maximal effect; on the % scale 0 is the no-effect control and ±100 the full control effect; nearly all actives have a fitted effect of over 60% in size
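AlphaScreen assay: L3MBTL1 (50 nM final) was preincubated 30 min at room temperature with biotinylated H3(1-15)K9me1 peptide (75 nM final), then 30 min with library compounds; streptavidin donor and nickel chelate acceptor beads (10 ug/mL final) added, 30 min dark.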
MBNL1-CUG FRET – MBNL1-poly(CUG) RNA binding inhibition confirmed; shares compounds with MBNL1-CUG inh; TR-FRET MBNL1-His / biotin-(CUG)12 binding, 60 min; Potency, µM (series often up to 57.6 µM), for inactives: at the highest dose activity change, negative = inhibition, hits mostly inhibitors; hit rate 50% among 140; AID 493199
MBNL1-CUG Alpha – blocks MBNL1 binding to (CUG)12 RNA in AlphaScreen. hit rate 30% among 140. Potency, µM (highest dose often 57.7 µM), for the others: top-dose activity, negative = inhibition, actives largely listed as inhibitors. shares compounds with MBNL1-CUG inh. AlphaScreen MBNL1-His / biotin-(CUG)12 binding
MBNL1 HTRF CS – MBNL1-CUG RNA binding inhibitor counterscreen activity. shares compounds with MBNL1-CUG inh. His-Menin/biotin-MLL peptide TR-FRET counterscreen. Potency, µM (doses to about 57.6 µM), for the others: at the highest dose activity, negative = inhibition, hits mostly inhibitors. hit rate 20% among 120
Numbers without * were called inactive; ? = inconclusive; . = not tested or not shown; ! = repeats disagree; [ ] = remark or other dose. Unless noted, the call rests on the fitted dose curve; in most records, active means well fitted curve in the direction sought with a large enough effect; inconclusive means small, poorly fitted or top-dose-only effect, or another doubt; inactive means no such curve, though single readings can be large; an effect the other way counts as inactive or inconclusive.

SMILES	CBFb RUNX1 block	MBNL1-CUG inh	Six1-Eya2 inh	CtBP-E1A blk	Eya2 inh	L3MBTL1 inh	MBNL1-CUG FRET	MBNL1-CUG Alpha	MBNL1 HTRF CS
CCCN(CC1CC1)C(=S)NC(=O)c1cc(Br)ccc1Cl	.	.	9.1	0.0	4.0%	-3.8%	.	.	.
CC1=C(C(N)=O)C(c2cccnc2)n2nc(SCc3ccccc3Cl)nc2N1 (stereo not drawn)	17.6%	25.1µM*	1.2	-4.2	-1.7%	-6.9%	1.9%	-4.4%	-0.3%
COc1ccc(OC)c(/C=C/C(=O)Oc2ccc(C(C)=O)cc2)c1	.	16.9%	-23.3	-88.3*	-2.6%	.	.	.	.
C=CCn1cnnc1SCC(=O)Nc1cccnc1Cl	.	.	.	.	11.9%	-13.6%	.	.	.
CCN(CC)N=Nc1ccc(S(=O)(=O)Nc2nc(C)cc(C)n2)cc1	.	-10.2%	-4.8	3.4	-3.9%	-1.1%	.	.	.
COc1ccc(CN(C)Cc2nc3scc(-c4ccccc4)c3c(=O)[nH]2)cc1OC	-17.8%	.	0.7	0.5	1.9%	-2.8%	.	.	.
CSCC[C@H](NC(=O)c1nn(C)c(=O)c2ccccc12)c1nc2ccccc2[nH]1	-1.8%	12.6%	-10.8	9.2	0.4%	-0.9%	.	.	.
CCOC(=O)c1cnc(-n2nc(C)cc2C)nc1Nc1ccc(N(C)C)cc1	?	17.1%	-20.4	-6.1	6.4%	3.16µM*	.	.	.
O=C(Nc1nccs1)c1cnccn1	-4.8%	6.4%	-24.3	?	-0.5%	23.3%	.	.	.
O=C(N/N=C/c1c(O)ccc2ccccc12)c1[nH]ncc1Br	?	10.1%	-84.5*	-89.8*	-6.2%	-16.6%	.	.	.
COc1ccc2cc(C(=O)NCc3ccco3)c(=O)oc2c1	3.3%	?	-1.0	-0.7	-1.6%	-14.1%[11.4 µM]	.	.	.
O=C(NNC(=O)c1ccccc1Cl)c1cccs1	?	-10.3%	0.8	-0.2	-6.0%	?	.	.	.
O=C1CCN(S(=O)(=O)c2cccs2)c2ccc(C(F)(F)F)cc2N1	10.6%	5.8%	-1.9	0.0	-25.0%	.	.	.	.
CCOC(=O)/C(=N\Nc1cc(Cl)ccc1Cl)N1CC(C)OC(C)C1 (stereo not drawn)	1.5%	1.8%	-3.4	.	3.3%	.	.	.	.
CC(C)CC1C(=O)N(Cc2cn(CC3CCCCC3)nn2)CCS(=O)(=O)N1Cc1ccc(-c2cccc(CO)c2)cc1 (stereo not drawn)	.	.	-1.5	-24.4	.	.	.	.	.
CCCN(CC(=O)Nc1ccccc1OC)C(=O)CCNC(=O)c1ccccc1OC	.	.	2.1	3.8	-0.6%	-8.3%	.	.	.
Cc1cccc(NC(=S)c2nc3ccccc3s2)c1	.	0.7%	-75.4*	-80.7*	-2.4%	?	.	.	.
COc1ccc(/C=C/C(=O)O)cc1	8.0%	.	5.2	0.7	12.2%	-6.0%	.	.	.
Cc1ccc(NC(=O)Nn2cnnc2)cc1Cl	.	39.8µM*	2.2	10.5	13.7%	.	25.9µM*	-0.7%	?
